Most compounds without a hit are left out; they make up all but 5.4% or so of the library.
HSF1 inhib: HSF1 inhibition. NIH3T3-HGL HSE-luciferase, MG132-induced, luminescence 8 h; hits give low values. activity change, negative = inhibition, % at 7.5 µM (by protocol). actives 0.77% (n = 300,000);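 active means more than half of replicate wells show activity change below -50%, luminescence cut by over half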;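 further: luciferase reports HSF-1 transcriptional activity via heat shock element; 0% = median of DMSO wells and -100% = zero luminescence signal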
HSF1 activator: increases HSF-1 driven luciferase reporter signal; NIH3T3-HGL HSF-1 luciferase reporter, MG132, 8 h; 100% = twice DMSO control signal; activation, % at 9 µM; actives 1.7% (n = 300,000); AID 504408;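 active means mean replicate activation of at least 50% with a set share of replicates each reaching 50%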;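 further: 0% = median of the neutral control wells and 100% = twice that signal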
AHR act: activators of human aryl hydrocarbon receptor. P35869. AHR-responsive luciferase reporter cells, luminescence. activation, % at 5 µM. actives 2.5% (n = 320,000); in the data active means activation above about 47%;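 further: 0% = vehicle wells and 100% = reference agonist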
Target sequence (P35869 whole entry, looked up): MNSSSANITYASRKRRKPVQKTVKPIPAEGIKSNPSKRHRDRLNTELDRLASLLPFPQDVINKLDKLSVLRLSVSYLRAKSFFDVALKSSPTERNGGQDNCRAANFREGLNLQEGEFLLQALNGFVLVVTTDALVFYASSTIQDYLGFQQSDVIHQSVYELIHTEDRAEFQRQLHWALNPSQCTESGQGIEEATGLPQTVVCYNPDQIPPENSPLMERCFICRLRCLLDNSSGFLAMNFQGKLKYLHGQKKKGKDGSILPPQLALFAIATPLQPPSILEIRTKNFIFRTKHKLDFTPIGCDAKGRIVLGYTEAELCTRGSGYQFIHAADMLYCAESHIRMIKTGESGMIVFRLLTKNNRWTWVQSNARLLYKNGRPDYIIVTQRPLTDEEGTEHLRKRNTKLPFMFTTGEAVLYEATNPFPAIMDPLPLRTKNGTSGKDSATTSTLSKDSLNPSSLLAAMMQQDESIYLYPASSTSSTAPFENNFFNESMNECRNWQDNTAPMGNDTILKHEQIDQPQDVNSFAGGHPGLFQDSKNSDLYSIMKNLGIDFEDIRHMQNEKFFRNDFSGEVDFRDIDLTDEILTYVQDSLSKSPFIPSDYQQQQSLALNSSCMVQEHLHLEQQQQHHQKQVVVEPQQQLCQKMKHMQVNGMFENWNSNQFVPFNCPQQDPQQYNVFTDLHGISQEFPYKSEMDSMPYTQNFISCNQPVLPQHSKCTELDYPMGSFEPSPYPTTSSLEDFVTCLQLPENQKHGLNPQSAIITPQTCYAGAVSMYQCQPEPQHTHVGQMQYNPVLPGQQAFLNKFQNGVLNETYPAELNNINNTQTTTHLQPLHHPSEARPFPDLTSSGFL
GAA850 FXN act: increases GAA850 frataxin promoter reporter activity; HEK293 lucGAA850 FXN promoter luciferase reporter, 24 h; percent of 10 µM SAHA response; activation, % at 6 µM; actives 0.56% (n = 360,000); AID 540364;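 active means activation above the average of all compounds screened plus 3 SD, cutoff fixed separately per campaign, cut at about 7.5% in these data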;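 further: 0% = DMSO wells and 100% = 10 µM SAHA wells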
DAX1 inh: inhibits human nuclear receptor DAX1; P51843; HEK293 Gal4-DAX1 luciferase reporter, luminescence; inhibition, % at 6.75 µM; actives 0.99% (n = 340,000); AID 504766;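 active means inhibition above the mean over all tested compounds plus 3 SD, cut at about 4.2% in these data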;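 further: 0% = DAX1-transfected cells with DMSO and 100% = empty-vector control cells with DMSO; inhibition shows as a rise in luminescence from relieved DAX1 repression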
* marks the source's active call; other numbers are inactive results; ? = inconclusive; . = no result shown.

SMILES	HSF1 inhib	HSF1 activator	AHR act	GAA850 FXN act	DAX1 inh
Cc1cccc(C)c1NC(=O)C(C)N1CCCC1 (centres undefined)	21	75*	0	0	-1
Cc1sc2nc(CSCC(=O)Nc3ccccc3C#N)[nH]c(=O)c2c1C	13	39	70*	-1	0
O=[N+]([O-])c1ccc2c(c1)nc1n2CCCCC1	7	20	0	1	1
CC1CN(c2oc(-c3cccs3)nc2C#N)CC(C)O1 (centres undefined)	11	10	67*	-1	1
O=C(Nc1ccc2c(c1)OCO2)c1cnn2cccnc12	10	23	108*	6	2
O=C(OCC(=O)N1CCc2ccccc21)c1ccccc1	34	68*	-4	4	0
Oc1ccccc1N=Nc1ccccc1O	-5	-6	.	-10	-4
O=[N+]([O-])c1ccc2c(c1)/C(=N\O)c1ccccc1-2	9	2	-5	-2	0
Cc1ccc(/C=C2\SC(=O)N(CCNC(=O)C3CSC4(C)CCC(=O)N34)C2=O)cc1 (centres undefined)	7	30	1	1	-1
O=C(N1CCCCCC1)N1CCN(S(=O)(=O)c2ccccc2)CC1	-4	-2	-1	2	0
O=C(CCC(=O)c1ccccc1)Nc1ccccc1OC(F)F	3	12	2	-1	-1
Cc1ccc(C(=O)N/N=c2\sc3ccccc3n2C)cc1	23	?	95*	5	0
Clc1nccc(NCc2ccccc2)n1	0	2	-3	1	2
Oc1csc(Cc2nc(-c3ccc(-c4ccccc4)cc3)cs2)n1	-15	-10	65*	4	0
CCOCCCn1c(SCC(=O)NCc2ccco2)nc2c(sc3ccccc32)c1=O	2	12	3	0	0
CCOc1ccccc1CNC(=O)c1c([N+](=O)[O-])c(C)nn1C	-3	9	61*	-2	-1
Cc1cccc(C(=O)NC(C)c2ccc(-n3ccnc3)cc2)c1C (centres undefined)	-3	-14	44	2	0
Cc1ccc(Cl)cc1-n1c(SCC(=O)NCCC2=CCCCC2)nc2n[nH]c(C)c2c1=N	33	56*	19	-2	1
CC(=O)c1cccc(NC(=S)NC(=O)c2cccc(C)c2)c1	24	64*	-1	5	0
Cc1ccc(N(CC(=O)NCCSCc2ccco2)S(C)(=O)=O)cc1	-54*	-62	1	-2	0
CC(/C=C/c1ccccc1)=N/O	-2	13	3	0	0
S=C1NC2=C(CCC/C2=C\c2ccccc2)C(c2ccccc2)N1 (centres undefined)	8	11	4	1	-2
COc1ccc(Cl)cc1NC(=O)CN(C)C(=O)Cn1c(=O)oc2ccccc21	-58*	-68	3	1	0
Cc1ccc(-n2c(=S)[nH]c3nc4c(cc3c2=O)COC(C)(C)C4)cc1	?	-59	3	-1	-1
Cc1ccc(C)c(Cn2c3ccccc3c3cnn(CC(=O)NCCCN4CCCCC4)c(=O)c32)c1	2	0	0	-2	-1
SMILES	HSF1 inhib	HSF1 activator	AHR act	GAA850 FXN act	DAX1 inh
CCc1cccc(NC(=O)c2cccc3c2C(=O)N(CC2CCCO2)C3)c1 (centres undefined)	-2	-17	-6	5	-1
O=C(CN1C(=O)c2ccccc2S1(=O)=O)N1CCOCC1	-6	7	6	0	2
O=[N+]([O-])c1ccc(N/N=C/c2ccc[nH]2)cc1	.	.	61*	5	-1
Cc1cc(NC(=O)C(C)Sc2nc(-c3cccs3)nc3ccccc23)no1 (centres undefined)	.	.	.	-2	4.5*
Cc1ccc(-n2nc(C)c3c2OC(N)=C(C#N)C3c2ccncc2)cc1 (centres undefined)	17	62*	18	-1	-1
COCc1[nH]nc2c1C1(CCSCC1)C(C#N)=C(N)O2	-85*	-88	-2	-2	0
Cc1cc(C)cc(NS(=O)(=O)CCCS(=O)(=O)Nc2cc(C)cc(C)c2)c1	.	.	.	-1	0
C(=N\NC1=Nc2cccc3cccc1c23)/c1ccccc1	18	?	28	7	5.7*
C/C(=N/Nc1nc(C)cc(-c2ccccc2)n1)c1ccco1	11	11	43	1	-1
CCn1c2ccccc2c2cc(NC(=O)c3cc(C)on3)ccc21	-7	-3	53*	0	-1
O=C(CNc1cc(S(=O)(=O)N2CCOCC2)ccc1N1CCCC1)Nc1ccc(Cl)cc1F	.	.	.	1	4
O=C(CCC(=O)c1ccc(F)cc1)Nc1cc(Cl)cc(Cl)c1	5	58*	8	-1	-1
CN1CCC(N(C)C(=O)c2ccc(Cl)c(S(=O)(=O)N3CCCCC3)c2)CC1	.	.	-2	1	0
COc1ccccc1-c1nc2ccccc2c(=O)n1NC(=O)c1cccs1	2	3	3	2	0
COc1ccc(-n2ncc3c(NCCN4CCOCC4)ncnc32)cc1	-3	6	1	-2	3
Cc1cc(N2CCCCC2)n2ncc(-c3ccccc3)c2n1	-5	-13	42	-3	-1
O=C(NNC(=O)C1CC=CCC1)c1cccc(Br)c1 (centres undefined)	.	.	0	1	4.6*
O=C(NCc1cccnc1)c1cnc2n(c1=O)CCS2	-5	0	13	2	2
CCCC(=O)N1CCC1(C)C(=O)NS(=O)(=O)c1cccs1 (centres undefined)	.	.	.	0	.
S=C(Nc1ccccc1)Nc1cccc(Br)c1	-10	0	0	0	1
NC(=O)c1cc([N+](=O)[O-])c(Cl)cc1NCc1cccnc1	.	.	58*	5	0
Cc1nn(-c2ccccc2)nc1C(=O)Nc1ccc2[nH]ncc2c1	1	5	52*	4	-1
COc1ccccc1C1CC(c2cccs2)=NN1C(=O)CCC(=O)O (centres undefined)	-23	-40	6	0	-1
C/C(=N\Nc1nc(C)cc(-c2ccccc2)n1)c1cccc(N)c1	12	21	49*	0	2
CC1CCCN(c2ncnc3c2cnn3-c2ccccc2)C1 (centres undefined)	-61*	-68	26	-9	-4
SMILES	HSF1 inhib	HSF1 activator	AHR act	GAA850 FXN act	DAX1 inh
O=C(C=Cc1ccc2c(c1)OCO2)C=Cc1ccc2c(c1)OCO2	.	.	.	-2	-2
Cc1cccc(OCc2ccc(C(=O)N3CCOCC3)o2)c1	9	17	2	-1	1
Oc1ccccc1-c1cc(-c2ccc(F)cc2)n[nH]1	13	45	74*	6	11*
COc1ccc(N2CC(C(=O)Nc3cc(C)on3)CC2=O)cc1 (centres undefined)	11	-15	0	0	0
COC(=O)c1cnc(NNS(=O)(=O)c2ccc(C(F)(F)F)cc2)nc1C(F)(F)F	3	9	0	0	3
CC(C)N(C)c1ncnc2c1ncn2[C@H]1CN(Cc2ccc(Cl)cc2)C[C@@H](CO)O1	.	.	.	1	.
